Unmarked numbers belong to inactive results.

The experiment can be described thus: JC-1 mitochondrial signal, unstimulated adipocytes – cell-based, JC-1 fluorescence, 3T3-L1 adipocytes, 24 h, 100 nL compound, profiling panel (AID 1168). Further: test concentration not given here. The following applies: JC-1 mitochondrial fluorescence, higher = more signal, called active from +8 up or from −8 down.
As for `COC(=O)[C@@]1(Cc2ccc(OC)cc2)[C@H]2c3cc(C(=O)N(C)C)n(Cc4ccc(C)o4)c3C[C@H]2CN1C(=O)c1ccccc1`, the z-score was -0.263. Consider `CCCCCN1CC=CC23O[C@@H]4/C=C\CCC(C)OC(=O)C4[C@H]2C(=O)N(C(CO)C(C)C)[C@@H]3C1=O` (stereo not given in full), for which the z-score is -0.0517. Turning to `CCOC(=O)C[C@H]1[C@H](OC(=O)c2ccccc2-c2ccccc2)[C@@H](NC(=O)c2ccc3ccccc3n2)c2cc(OCCCO)ccc2N1C(=O)Cc1ccc(OC)cc1`, the z-score was -0.363.

`O=C1OCCC/C=C\[C@H]2OC34C=CCN(c5ccc6ccccc6c5)C(=O)[C@H]3N(CCO)C(=O)[C@@H]4C12` (stereo not given in full): the z-score is -0.622. The figure for `O=C1N(Cc2ccccc2)c2ccccc2C[C@]12N=C(c1ccc(OCCCO)cc1)O[C@@H]2c1ccccc1` is 0.162. The figure for `O[C@@H](Cc1ccccc1)[C@@H](/C=C/C1CC1)N(CC#Cc1ccccc1)Cc1ccccc1Br` is -0.344; for `O=C(C1N=C(c2ccc(OCCCO)cc2)N(c2ccccc2)O1)N1CCCCC1` (stereo not given) it is -0.716. Under `CC(C)[Si]1(C(C)C)OCc2cc(-c3ccc(-c4ccc(Cl)c(Cl)c4)o3)nc(-c3ccccc3)c21` stands -0.485; under `COc1ccc([Si](C)(C)[C@@H]2[C@@H](CCO)O[C@]3(C(=O)N(Cc4ccccc4)c4ccc(NC(=O)[C@H](C)O)cc43)[C@H]2C)cc1`, -0.241. For the compound `COc1cc(NN2C(C(O)c3ccc(N(C)C)cc3)C=CC3C(=O)N(c4ccccc4)C(=O)C32)cc(OC)c1OC` (stereo not given), the z-score is -0.783.

(Values after PubChem BioAssay.)
